Results published in the supplement of paper PMC10849652.
Of roughly 8,800 targets only a part is listed; those with a hit were picked by preference. About 0.5% of all pairs of compound and target were hits.

compound: O=C(CCCCCCC(=O)Nc1ccccc1)NO [vorinostat]; assay: log2 fold change, soluble protein after heating vs DMSO (PISA); higher = thermal stabilisation; K562 lysate, 10 uM; active = over 0.2 and 3.5 SD of the protein, either way, in both replicates (recomputed)
Method in brief: (§1)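 Dounce homogenisation of K562 pellets in PBS pH 7.4 with 1 mM MgCl2 produced a crude extract, used at 1 mg/mL protein. Exposure to 10 μM compound lasted 30 min, and aliquots were then heated for 3 min across 48°C-58°C, pooled and brought to 0.5% NP-40 at 4°C. The supernatant after 21,000xg for 90 min was quantified by TMTpro 16plex LC-MS/MS with channel sums equalised. Duplicate values are given as log-two fold change in thermal stability relative to solvent controls.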

Chain of UniProt Q9UHQ1 (Q9UHQ1 whole entry, looked up): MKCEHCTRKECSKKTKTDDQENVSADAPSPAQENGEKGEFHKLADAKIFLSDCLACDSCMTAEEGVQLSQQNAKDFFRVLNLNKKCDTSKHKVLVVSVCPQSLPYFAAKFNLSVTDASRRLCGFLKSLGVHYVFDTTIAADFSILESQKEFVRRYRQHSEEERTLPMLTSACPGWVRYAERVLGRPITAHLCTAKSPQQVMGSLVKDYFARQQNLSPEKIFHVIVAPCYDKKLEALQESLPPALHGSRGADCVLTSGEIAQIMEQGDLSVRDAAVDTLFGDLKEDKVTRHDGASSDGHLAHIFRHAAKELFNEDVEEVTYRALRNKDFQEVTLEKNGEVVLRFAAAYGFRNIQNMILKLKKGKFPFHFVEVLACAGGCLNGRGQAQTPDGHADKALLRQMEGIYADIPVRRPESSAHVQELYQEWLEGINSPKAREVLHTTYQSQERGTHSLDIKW
Chain of UniProt Q92621 (Q92621 whole entry, looked up): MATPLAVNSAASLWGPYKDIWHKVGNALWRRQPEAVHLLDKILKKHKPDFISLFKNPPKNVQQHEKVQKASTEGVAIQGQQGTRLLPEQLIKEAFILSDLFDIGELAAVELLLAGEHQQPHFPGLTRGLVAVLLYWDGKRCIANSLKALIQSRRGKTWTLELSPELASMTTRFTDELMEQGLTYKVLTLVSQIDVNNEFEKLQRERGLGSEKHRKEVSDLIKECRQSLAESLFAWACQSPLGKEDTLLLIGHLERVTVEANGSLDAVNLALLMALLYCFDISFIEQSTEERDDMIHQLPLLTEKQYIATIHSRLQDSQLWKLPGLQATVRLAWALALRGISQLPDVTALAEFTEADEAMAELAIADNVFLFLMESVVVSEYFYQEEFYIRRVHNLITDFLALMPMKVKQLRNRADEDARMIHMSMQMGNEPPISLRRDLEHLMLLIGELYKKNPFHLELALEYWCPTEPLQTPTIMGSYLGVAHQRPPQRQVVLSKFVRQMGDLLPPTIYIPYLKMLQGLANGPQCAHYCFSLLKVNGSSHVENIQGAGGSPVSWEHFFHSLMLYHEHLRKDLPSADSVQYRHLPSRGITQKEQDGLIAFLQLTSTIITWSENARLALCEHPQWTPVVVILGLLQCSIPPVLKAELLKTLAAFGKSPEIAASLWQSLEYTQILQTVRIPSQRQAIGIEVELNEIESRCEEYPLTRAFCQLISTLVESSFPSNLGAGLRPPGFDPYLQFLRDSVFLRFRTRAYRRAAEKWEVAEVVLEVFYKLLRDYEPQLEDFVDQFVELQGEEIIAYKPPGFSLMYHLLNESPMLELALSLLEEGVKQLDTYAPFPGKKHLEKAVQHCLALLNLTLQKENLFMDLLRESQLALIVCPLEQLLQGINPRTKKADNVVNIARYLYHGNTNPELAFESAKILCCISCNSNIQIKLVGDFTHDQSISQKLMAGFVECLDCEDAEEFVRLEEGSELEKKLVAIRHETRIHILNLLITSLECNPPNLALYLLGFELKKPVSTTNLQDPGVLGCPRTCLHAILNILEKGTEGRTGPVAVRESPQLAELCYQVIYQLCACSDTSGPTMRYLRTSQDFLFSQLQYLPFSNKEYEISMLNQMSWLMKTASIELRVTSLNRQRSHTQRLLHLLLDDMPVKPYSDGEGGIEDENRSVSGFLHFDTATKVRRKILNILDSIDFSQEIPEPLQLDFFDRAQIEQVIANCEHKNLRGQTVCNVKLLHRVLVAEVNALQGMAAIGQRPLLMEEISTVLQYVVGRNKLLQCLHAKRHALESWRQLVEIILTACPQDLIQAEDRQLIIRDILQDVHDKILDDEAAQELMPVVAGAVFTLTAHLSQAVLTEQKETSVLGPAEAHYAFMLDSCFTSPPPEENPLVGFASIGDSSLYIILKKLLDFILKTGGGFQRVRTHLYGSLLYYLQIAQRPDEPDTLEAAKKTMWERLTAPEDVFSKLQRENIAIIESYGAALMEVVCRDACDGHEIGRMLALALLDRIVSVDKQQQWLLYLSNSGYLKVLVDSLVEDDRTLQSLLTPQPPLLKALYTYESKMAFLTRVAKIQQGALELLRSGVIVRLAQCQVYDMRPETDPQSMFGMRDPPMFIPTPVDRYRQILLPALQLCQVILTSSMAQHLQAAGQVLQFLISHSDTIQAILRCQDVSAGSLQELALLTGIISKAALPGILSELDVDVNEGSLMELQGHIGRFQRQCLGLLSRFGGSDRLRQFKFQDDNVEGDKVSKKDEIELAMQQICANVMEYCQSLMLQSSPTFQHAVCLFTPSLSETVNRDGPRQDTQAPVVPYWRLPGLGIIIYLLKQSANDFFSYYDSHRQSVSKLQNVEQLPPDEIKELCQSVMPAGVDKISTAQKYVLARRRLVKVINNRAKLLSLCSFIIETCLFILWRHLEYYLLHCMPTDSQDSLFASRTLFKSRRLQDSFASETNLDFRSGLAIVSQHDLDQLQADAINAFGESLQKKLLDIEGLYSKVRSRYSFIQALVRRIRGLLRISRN
Chain of UniProt Q9Y5N5 (Q9Y5N5 whole entry, looked up, one chain of several): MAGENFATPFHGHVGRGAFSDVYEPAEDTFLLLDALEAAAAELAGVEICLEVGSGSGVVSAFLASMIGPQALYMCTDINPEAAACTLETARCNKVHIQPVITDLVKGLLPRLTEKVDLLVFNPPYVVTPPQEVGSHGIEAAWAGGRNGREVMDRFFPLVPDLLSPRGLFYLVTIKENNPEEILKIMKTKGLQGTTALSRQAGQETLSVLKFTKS
Chain of UniProt Q9BXS6 (Q9BXS6 whole entry, looked up): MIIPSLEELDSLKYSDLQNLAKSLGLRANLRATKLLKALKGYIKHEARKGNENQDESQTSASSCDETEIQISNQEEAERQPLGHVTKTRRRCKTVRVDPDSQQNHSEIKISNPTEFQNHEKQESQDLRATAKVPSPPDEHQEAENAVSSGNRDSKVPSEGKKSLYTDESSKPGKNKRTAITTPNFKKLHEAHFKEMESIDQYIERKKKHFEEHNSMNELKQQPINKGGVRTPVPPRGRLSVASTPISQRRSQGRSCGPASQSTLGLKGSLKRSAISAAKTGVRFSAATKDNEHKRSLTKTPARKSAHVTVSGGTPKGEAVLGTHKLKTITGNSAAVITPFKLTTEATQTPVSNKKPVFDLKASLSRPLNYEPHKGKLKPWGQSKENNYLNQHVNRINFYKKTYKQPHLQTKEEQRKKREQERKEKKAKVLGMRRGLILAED
Chain of UniProt P04181 (P04181 whole entry, looked up): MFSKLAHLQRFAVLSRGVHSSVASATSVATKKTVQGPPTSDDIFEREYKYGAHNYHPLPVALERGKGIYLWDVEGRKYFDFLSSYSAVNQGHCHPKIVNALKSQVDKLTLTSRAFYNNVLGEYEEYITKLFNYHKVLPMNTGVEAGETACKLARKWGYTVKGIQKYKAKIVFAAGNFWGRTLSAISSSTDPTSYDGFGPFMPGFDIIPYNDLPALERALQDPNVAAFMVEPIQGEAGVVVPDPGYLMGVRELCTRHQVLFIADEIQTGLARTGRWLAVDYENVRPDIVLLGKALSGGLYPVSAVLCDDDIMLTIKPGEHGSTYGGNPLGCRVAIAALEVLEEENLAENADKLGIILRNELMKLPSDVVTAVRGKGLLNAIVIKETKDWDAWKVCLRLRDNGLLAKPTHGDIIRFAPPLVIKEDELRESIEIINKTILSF
Chain of UniProt Q9H3P2 (Q9H3P2 whole entry, looked up): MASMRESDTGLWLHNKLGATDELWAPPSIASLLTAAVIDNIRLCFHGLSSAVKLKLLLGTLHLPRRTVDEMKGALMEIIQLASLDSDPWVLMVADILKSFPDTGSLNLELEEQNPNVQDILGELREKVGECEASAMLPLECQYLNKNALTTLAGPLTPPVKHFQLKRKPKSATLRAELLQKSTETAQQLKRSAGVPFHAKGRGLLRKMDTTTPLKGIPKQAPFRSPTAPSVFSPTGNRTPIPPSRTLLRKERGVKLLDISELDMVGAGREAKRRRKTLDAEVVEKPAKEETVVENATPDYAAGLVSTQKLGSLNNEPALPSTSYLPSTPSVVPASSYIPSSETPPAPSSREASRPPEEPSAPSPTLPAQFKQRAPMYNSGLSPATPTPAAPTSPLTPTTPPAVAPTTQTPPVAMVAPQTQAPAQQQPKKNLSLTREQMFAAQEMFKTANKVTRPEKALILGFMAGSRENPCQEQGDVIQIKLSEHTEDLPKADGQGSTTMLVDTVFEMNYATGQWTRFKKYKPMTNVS
Chain of UniProt Q8TE04 (Q8TE04 whole entry, looked up): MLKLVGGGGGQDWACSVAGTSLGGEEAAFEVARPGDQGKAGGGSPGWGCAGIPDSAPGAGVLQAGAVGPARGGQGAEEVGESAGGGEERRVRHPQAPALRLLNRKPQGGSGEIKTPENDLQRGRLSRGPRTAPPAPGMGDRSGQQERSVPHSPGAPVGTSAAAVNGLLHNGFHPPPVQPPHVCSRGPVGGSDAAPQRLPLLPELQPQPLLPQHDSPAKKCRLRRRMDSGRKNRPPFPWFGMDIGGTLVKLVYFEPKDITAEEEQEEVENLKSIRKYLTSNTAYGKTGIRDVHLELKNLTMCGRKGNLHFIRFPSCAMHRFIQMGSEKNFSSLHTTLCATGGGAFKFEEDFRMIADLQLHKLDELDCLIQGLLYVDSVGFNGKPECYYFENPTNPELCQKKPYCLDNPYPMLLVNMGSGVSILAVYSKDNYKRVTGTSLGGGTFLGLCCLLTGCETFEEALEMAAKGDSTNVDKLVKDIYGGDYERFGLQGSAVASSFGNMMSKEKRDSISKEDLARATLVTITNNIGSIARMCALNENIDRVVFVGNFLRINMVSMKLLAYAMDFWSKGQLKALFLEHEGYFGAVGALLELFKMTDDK
Chain of UniProt P03928 (P03928 whole entry, looked up): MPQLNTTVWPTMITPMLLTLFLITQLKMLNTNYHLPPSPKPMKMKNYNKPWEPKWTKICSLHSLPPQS
Chain of UniProt Q9Y530 (Q9Y530 whole entry, looked up): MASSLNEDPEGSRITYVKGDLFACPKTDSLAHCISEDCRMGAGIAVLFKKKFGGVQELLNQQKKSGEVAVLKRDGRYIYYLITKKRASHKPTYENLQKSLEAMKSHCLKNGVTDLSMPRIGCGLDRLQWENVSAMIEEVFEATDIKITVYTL

log2 fold change, active:
OLA1 (UniProt Q9NTK5) -0.31
MTHFD1L (UniProt B7ZM99) -0.408
NUP205 (UniProt Q92621) -0.335
NARF (UniProt Q9UHQ1) -0.243
NBEAL2 (UniProt Q6ZNJ1) -0.341
NELFA (UniProt Q9H3P2) -0.309

log2 fold change, inactive:
OAT (UniProt P04181) 0.168
PANK1 (UniProt Q8TE04) -0.084
NUSAP1 (UniProt Q9BXS6) 0.101
N6AMT1 (UniProt Q9Y5N5) 0.076

compound: O=C(O)c1ccc2c(c1)nc(Nc1cccc(Cl)c1)c1ccncc12 [silmitasertib]; assay: as above
Method in brief: as §1

log2 fold change, inactive:
MRPL53 (UniProt Q96EL3) 0.042
PAK1 (UniProt Q13153) -0.046
MVB12A (UniProt Q96EY5) -0.016
MYO9A isoform 4 (UniProt B2RTY4) -0.019
MRPS31 (UniProt Q92665) -0.046
MYO1D (UniProt O94832) 0.012
NSUN2 (UniProt Q08J23) 0.03
MSH2 (UniProt P43246) 0.027
NF1 (UniProt P21359) 0.037
OARD1 (UniProt Q9Y530) 0.051
MT-ATP8 (UniProt P03928) -0.026
NOB1 (UniProt Q9ULX3) 0.048
NDUFAF5 (UniProt Q5TEU4) 0.002
NCAPH2 (UniProt Q6IBW4) 0
NCAPG2 (UniProt Q86XI2) 0.015
OSGEP (UniProt Q9NPF4) -0.109
OGFOD2 (UniProt Q6N063) 0.038
ORC5 (UniProt O43913) 0.072
MRPL58 (UniProt Q14197) -0.008
NUCB2 (UniProt P80303) -0.026
NFKBIB (UniProt Q15653) 0.04
MYO10 (UniProt Q9HD67) 0
OCRL (UniProt Q01968) 0.032
NFAT5 isoform 5 (UniProt O94916) 0.037
OLA1 (UniProt Q9NTK5) 0.041
OAT (UniProt P04181) -0.006
PANK1 (UniProt Q8TE04) 0.004
MTHFD1L (UniProt B7ZM99) 0.07
NUSAP1 (UniProt Q9BXS6) -0.036
NUP205 (UniProt Q92621) 0.037
N6AMT1 (UniProt Q9Y5N5) -0.025
NARF (UniProt Q9UHQ1) -0.016
NBEAL2 (UniProt Q6ZNJ1) 0.047
NELFA (UniProt Q9H3P2) -0.004

compound: O=C1NC(=O)C(c2cnc3ccccn23)=C1c1cn2c3c(cc(F)cc13)CN(C(=O)N1CCCCC1)CC2; assay: as above
Method in brief: as §1

log2 fold change, inactive:
MRPL53 (UniProt Q96EL3) -0.024
PAK1 (UniProt Q13153) -0.001
MVB12A (UniProt Q96EY5) 0.016
MYO9A isoform 4 (UniProt B2RTY4) -0.03
MRPS31 (UniProt Q92665) -0.001
MYO1D (UniProt O94832) -0.027
NSUN2 (UniProt Q08J23) -0.007
MSH2 (UniProt P43246) -0.022
NF1 (UniProt P21359) 0.01
OARD1 (UniProt Q9Y530) 0.02
MT-ATP8 (UniProt P03928) 0.08
NOB1 (UniProt Q9ULX3) -0.024
NDUFAF5 (UniProt Q5TEU4) -0.006
NCAPH2 (UniProt Q6IBW4) 0.037
NCAPG2 (UniProt Q86XI2) -0.016
OSGEP (UniProt Q9NPF4) 0.016
OGFOD2 (UniProt Q6N063) 0.022
ORC5 (UniProt O43913) 0.011
MRPL58 (UniProt Q14197) 0.038
NUCB2 (UniProt P80303) -0.007
NFKBIB (UniProt Q15653) 0.024
MYO10 (UniProt Q9HD67) 0.159
OCRL (UniProt Q01968) 0.019
NFAT5 isoform 5 (UniProt O94916) 0.016
OLA1 (UniProt Q9NTK5) 0.004
OAT (UniProt P04181) 0.042
PANK1 (UniProt Q8TE04) -0.039
MTHFD1L (UniProt B7ZM99) 0.045
NUSAP1 (UniProt Q9BXS6) -0.003
NUP205 (UniProt Q92621) 0.001
N6AMT1 (UniProt Q9Y5N5) -0.007
NARF (UniProt Q9UHQ1) -0.008
NBEAL2 (UniProt Q6ZNJ1) 0.02
NELFA (UniProt Q9H3P2) 0.008
